Bioassay records as filed in PubChem.
Compounds with a hit are over-represented: about 19% of the library has one in this group of screens.
DT40 TDP1 CPT: qHTS for Inhibitors of human tyrosyl-DNA phosphodiesterase 1 (TDP1): qHTS in cells in presence of CPT. Potency, µM (doses to about 46.2 µM), hits mostly inhibitors. 420,000 tested, 12% active. chicken DT40 Tdp1-/-;hTDP1 cells + 20 nM CPT, ATP luminescence, 48 h. AID 686979, 2013; note: nearly all actives have a fitted effect of over 55% in size
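Chicken DT40 Tdp1-/- cells stably complemented with human TDP1 were seeded at 400 cells/well in medium containing 20 nM camptothecin, exposed to pin-transferred compounds, and grown at 37 °C for at least 48 hr. Viability was read as ATP luminescence.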
HT1080 IDH1KD tx: qHTS for induction of synthetic lethality in tumor cells producing 2HG: qHTS for the HT-1080-IDH1KD cell line; HT-1080 IDH1 knockdown viability, ATP luminescence, 48 h; Potency, µM (highest dose often 46.1 µM), hits mostly cytotoxic; 360,000 tested, 2% active; AID 686971, 2013
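Assay cells: HT-1080 with IDH1 knockdown, 750 per well, RPMI/5% FBS. Exposure: 48 h at 37 °C following 2 h pre-incubation. Read: CellTiter-Glo luminescence; fitted concentration-response, curve class assigned.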
HT1080-NT tox: qHTS for induction of synthetic lethality in tumor cells producing 2HG: qHTS for the HT-1080-NT fibrosarcoma cell line; HT-1080-NT fibrosarcoma viability, CellTiter-Glo ATP luminescence, 48 h; 360,000 tested, 1.6% active; Potency, µM (doses to about 46.1 µM), most hits filed as cytotoxic; AID 686970, 2013;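 note: NT is the 2HG producing partner of a matched IDH1 knockdown line; nearly all actives have a fitted effect of over 55% in size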
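Luminescent CellTiter-Glo readout after 48 hours of compound exposure at 37 degrees C defined viability of HT-1080-NT cells. Activity was normalized to DMSO wells and cell-free media wells; concentration-response curves were fitted and assigned curve classes.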
TDP1 cell noCPT: qHTS for Inhibitors of human tyrosyl-DNA phosphodiesterase 1 (TDP1): qHTS in cells in absence of CPT. DT40 Tdp1-/- hTDP1 cells, no CPT, ATP luminescence, 48 h. Potency, µM (doses to about 46.2 µM), hits mostly inhibitors. 420,000 tested, 15% active; note: nearly all actives have a fitted effect of over 55% in size
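Seeded 400 DT40-hTDP1 cells/well (vehicle DMSO, no 20 nM CPT); pinned compounds; ≥48 hr at 37 °C; CellTiter-Glo luminescence as viability measure.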
ELG1 DNA repair: qHTS screen for small molecules that inhibit ELG1-dependent DNA repair in human embryonic kidney (HEK293T) cells expressing luciferase-tagged ELG1; HEK293T ELG1-luciferase reporter, luminescence, 16 h; DNA damage induced by 5-fluorouridine; Potency, µM (series often up to 46.1 µM), hits mostly inhibitors; 330,000 tested, 2.3% active; AID 504467, 2011; note: nearly all actives have a fitted effect of over 55% in size
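Reporter activity after DNA damage by 5-fluorouridine is monitored. Compound-treated cells incubate 16 hr at 37 °C, then ONE-Glo is added for 30 min before luminescence reading.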
IL1B secr inh: qHTS for Inhibitors of Inflammasome Signaling: IL-1-beta AlphaLISA Primary Screen; THP-1 LPS/ATP IL-1B secretion, AlphaLISA, 16 h; active compounds read low; activity change, % at 57.5 µM; 360,000 tested, 4.7% active; AID 743279, 2014; in the data active = activity change below about -50%; inconclusive = mostly about -30% to -49%
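Secreted IL-1B measured by AlphaLISA bead assay after 16 h compound exposure of THP-1 cells; compounds (final up to 57.5 uM) added 1 h before LPS (250 ng/mL) and ATP (1.25 mM) stimulation; lower signal means less secretion.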
A number is an active result; 0 = inactive; ? = inconclusive; - = no result shown. Unless noted, calls come from the whole dose curve; as a rule, active = well fitted curve in the direction sought with a large enough effect; inconclusive = small, poorly fitted or top-dose-only effect, or another doubt; inactive = no such curve, though single readings can be large; an effect the other way counts as inactive or inconclusive.

SMILES | DT40 TDP1 CPT | HT1080 IDH1KD tx | HT1080-NT tox | TDP1 cell noCPT | ELG1 DNA repair | IL1B secr inh
CC(=O)Nc1ccc(S(=O)(=O)N2CCN(S(=O)(=O)c3ccccc3)CC2)cc1 | 0 | 0 | 0 | 0 | 0 | 0
COc1cc(/C=C/C(=O)Nc2ccncc2)cc(OC)c1OC | 21µM | 0 | 0 | ? | 0 | 0
COc1cc(CNCCc2ccccc2F)ccc1OCc1ccc(Cl)nc1 | 15µM | ? | ? | 23µM | ? | 0
CCOC(=O)[C@]12CCC=C1N(Cc1ccc3c(c1)OCO3)C(=O)[C@H](CC(=O)NCCCOC)C2 | 0 | 0 | 0 | 0 | - | 0
O=C(NCCC1CCCCN1S(=O)(=O)c1ccc(F)cc1)C(=O)Nc1ccccc1 (configuration not stated) | ? | 0 | 0 | 18.4µM | 0 | 0
O=C(CSc1nc2cc(S(=O)(=O)N3CCOCC3)ccc2o1)Nc1c(F)cccc1F | 21µM | 0 | 0 | 21µM | 0 | 0
Oc1cccc2c(NC(=S)Nc3ccc(OC(F)F)cc3)cccc12 | 0 | 0 | 0 | 18µM | 0 | 0
Cc1ccccc1CN1[C@H](C)[C@H](c2ccccc2)OCCS1(=O)=O | ? | - | - | 13µM | - | -
CCCCCCCC/C=C\CCCCCCCC(=O)NCCO | ? | 0 | 0 | ? | 0 | 0
CC(O)[C@H]1CN=C(N)N1CC1CCCCC1 (some centres not stated) | ? | 0 | 0 | 0 | - | 0
O=C(COC(=O)c1cccc(C(=O)OCC(=O)c2ccc(Br)cc2)n1)c1ccc(Br)cc1 | 16.4µM | 0 | 0 | ? | 0 | 0
CCOC(=O)N1CCC2(CC1)OC(=O)C(C)=C2C(=O)NCc1cccc(F)c1 | 0 | - | - | ? | - | -
O=C(CSc1nc2c(c(=O)[nH]1)CN(Cc1ccc(F)cc1)CC2)Nc1ccc(F)cc1 | 21µM | 0 | 0 | 16µM | 0 | 0
Cc1ccc(C)c(NC(=O)CN(C)C(=O)CN2C(=O)NC3(CCc4ccccc43)C2=O)c1 (configuration not stated) | 9.2µM | 0 | 0 | 8.2µM | 0 | 0
O=S(=O)(N/N=C1/CC(c2ccccc2)Oc2ccccc21)c1ccc(Br)cc1 (configuration not stated) | ? | 0 | 0 | ? | 0 | 0
O=C1NC(=Nc2cccnc2)S/C1=C\c1cccc(F)c1 | ? | 0 | 0 | 13µM | 0 | 0
Clc1ccc(OCCOCCNCc2ccccc2)cc1Cl | 16.4µM | 0 | 0 | 18.4µM | ? | 0
O=C(COc1ccccc1C(=O)Nc1ccccc1)c1ccc(F)cc1 | ? | 0 | 0 | ? | 0 | 0
COc1cc(/C=C/C(=O)c2ccccc2O)cc(OC)c1OC | 0 | ? | ? | ? | 0 | -98
O=C1CCC/C=C/C[C@H](CC(=O)N(CCO)Cc2ccccc2)C(=O)N[C@@H](Cc2ccccc2)CO1 | ? | 0 | 0 | 20.6µM | 0 | 0
CCOC(=O)C1=NNC(C(=O)c2ccc(Cl)cc2)C1c1ccc(OC)cc1 (configuration not stated) | ? | 0 | 0 | 18µM | 0 | 0
CCOc1ccc(S(=O)(=O)c2cn(C)c3cc(OC)c(OC)cc3c2=O)cc1 | 0 | 0 | 0 | 0 | 0 | 0
COc1ccc(C(=O)COc2ccccc2C(=O)Nc2ccccc2)cc1 | 11.6µM | 0 | 0 | 18.4µM | ? | 0
COCCNc1ncnc2ccc(-c3ccc(C(=O)N(C)C)cc3)cc12 | 0 | - | - | 0 | - | -
CCOc1cc(C(C(=O)NCC2CCCO2)N(C(=O)Cn2nnc3ccccc32)c2ccccc2OC)ccc1O (configuration not stated) | 0 | 0 | 0 | 0 | 0 | 0
SMILES | DT40 TDP1 CPT | HT1080 IDH1KD tx | HT1080-NT tox | TDP1 cell noCPT | ELG1 DNA repair | IL1B secr inh
CC(C)C(=O)Nc1cccc(COc2ccc(CN(CCc3ccccc3)C(=O)OC(C)(C)C)cc2)c1 | 26µM | 0 | ? | 13µM | - | 0
CC(C)C(N)c1csc(Nc2ccc(S(C)(=O)=O)cc2)n1 (configuration not stated) | 0 | 0 | 0 | 0 | - | 0
Cc1cccc(Cc2c(C)nc3c(-c4ccccc4)c(C)[nH]n3c2=O)c1 | 5.8µM | - | - | 3.7µM | - | -
COc1cc2c(cc1OC)C(CCc1ccccc1)=NCC2 | ? | 0 | 0 | 16.4µM | 0 | 0
O=C(Nc1cccc(C(F)(F)F)c1)c1ccc2sc([C@H]3C[C@H](O)[C@@H](CO)O3)nc2c1 | ? | ? | ? | 23.1µM | - | 0
NC(c1csc(Nc2ncccn2)n1)C1CCCCC1 (configuration not stated) | ? | 0 | 0 | ? | - | ?
COc1ccc(C(=O)N/N=C/c2cc3ccccc3[nH]c2=S)cc1 | 1.5µM | ? | 0 | 1.5µM | ? | 0
Cc1ccnc(NC(=O)c2ccccc2[N+](=O)[O-])c1 | 0 | 0 | 0 | 0 | ? | 0
CC1CCCN(S(=O)(=O)c2ccc(S(=O)(=O)N3CCCN(Cc4ccccc4)C3)cc2)C1 (configuration not stated) | 16µM | 0 | 0 | ? | 0 | 0
CCOC(=O)NNC(=O)c1[nH]c2ccc(Br)cc2c1-c1ccccc1 | ? | 0 | 0 | ? | 0 | 0
COc1ccc(N2CCN(C(=O)c3c(-c4ccccc4)noc3C)CC2)cc1 | ? | 0 | 0 | ? | ? | 0
Cc1ccc(S(=O)(=O)C2(C(=O)N3CCCCCC3)CC2)cc1 | 0 | 0 | 0 | 0 | ? | 0
Cc1ccc(OCCC(=O)OCC(=O)Nc2ccc3c(c2)OCCO3)cc1 | 0 | 0 | 0 | 0 | 0 | 0
COc1ccc(/C=C/C(=O)C(C(N)=O)=C2SCCS2)cc1 | ? | 0 | 0 | ? | ? | ?
O=C(O)COc1cccc(-c2ocnc2-c2nc(-c3ccccc3)c(-c3ccccc3)o2)c1 | 0 | - | - | 0 | - | -
Cc1nc2c(c(=O)n1CCC1=CCCCC1)c1nc3ccccc3nc1n2/N=C/c1ccco1 | 16µM | 0 | 0 | 23µM | 5.2µM | 0
